# Screening data (PubChem BioAssay)
# CYP2C9 activ = activators of human CYP2C9 | 1.4% of 96,000 active | activation factor at 5 µM | recombinant CYP2C9, luciferin-H conversion, luminescence; active compounds read high; factor 1 = untreated enzyme, 0 = blocked | P11712;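 active means activation factor of 2 or more for CYP2C9 at a 5 µM dose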
# CYP2C19 act = increases human CYP2C19 enzyme activity; P33261; recombinant CYP2C19, luciferin-H EGE luminescence; active compounds read high; 0 = fully inhibited enzyme, 1 = untreated enzyme; activation factor at 5 µM; 96,000 tested, under 10 active; AID 1025;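 active means activation factor of at least 2 at 5 µM in the primary screen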
# Target sequence (P33261 whole entry, looked up): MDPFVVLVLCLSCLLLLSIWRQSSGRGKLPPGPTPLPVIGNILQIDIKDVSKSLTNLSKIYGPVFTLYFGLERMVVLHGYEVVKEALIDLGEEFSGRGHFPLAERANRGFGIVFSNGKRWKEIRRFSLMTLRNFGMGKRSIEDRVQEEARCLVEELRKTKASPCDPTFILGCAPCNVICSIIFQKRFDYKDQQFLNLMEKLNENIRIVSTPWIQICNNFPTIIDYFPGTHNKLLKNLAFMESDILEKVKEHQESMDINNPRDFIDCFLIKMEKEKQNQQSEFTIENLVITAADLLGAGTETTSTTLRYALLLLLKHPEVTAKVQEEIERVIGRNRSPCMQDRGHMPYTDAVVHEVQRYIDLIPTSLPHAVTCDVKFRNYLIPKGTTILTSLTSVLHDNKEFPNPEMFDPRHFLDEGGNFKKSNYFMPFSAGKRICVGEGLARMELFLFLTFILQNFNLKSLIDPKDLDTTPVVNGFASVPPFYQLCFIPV
# MRP reversal = MRP-mediated drug resistance reversal; H69AR cells + 2 uM doxorubicin, CellTiter-Glo, 72 h; differential viability (reversal), % at 10 µM; 0.04% of 85,000 active; AID 602;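 active means viability drop by adding the cancer drug above about 55%, with treated viability meeting a 40% cutoff, limit read from the data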;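 further: larger differential means the compound sensitizes cells more to doxorubicin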
# CYP2C9 inh = inhibitors of human CYP2C9; P11712; CYP2C9 Supersomes, luciferin-H conversion, luminescence; inhibition, % at 5 µM; 20% of 96,000 active; AID 777;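 active means blocking of liver enzyme CYP2C9 beyond about 50% at 5 µM, limit read from the data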
# MRP1 act = activates MRP-1; viability increase, % at 10 µM; H69AR cells + doxorubicin, viability rescue, CellTiter-Glo; AID 799; 0.61% of 140,000 active;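 active means viability gain under doxorubicin at or above a set limit, the compound median plus 3 SD, cut at about 4.7% in these data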;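 further: MRP-1 overexpressing cells given doxorubicin 25 µM after compound pretreatment; 18-22 h compound pretreatment then 72 h with doxorubicin before readout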
# CYP2C19 inh = blocks human cytochrome P450 2C19; P33261; CYP2C19 Supersomes, luciferin-H EGE luminescence, 30 min; inhibition, % at 5 µM; 21% of 96,000 active;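 active means CYP2C19 inhibition above a set limit at 5 µM in the primary screen, cut at about 50% in these data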
# Hits are given with their value; . = inactive; / = not tested or not shown. Shown are actives, neighbours in structure and some others; about 21% of the full set was active somewhere.
SMILES,CYP2C9 activ,CYP2C19 act,MRP reversal,CYP2C9 inh,MRP1 act,CYP2C19 inh
Cc1[nH]nc(SCC(=O)Nc2ccc(C#N)cc2)c1[N+](=O)[O-],/,/,/,/,.,/
O=C(CSCc1c(Cl)cccc1Cl)NCc1cccnc1,.,.,/,.,.,54
CCOc1ccc(CCNC(=O)C2CCN(c3nnc(-n4cccc4)s3)CC2)cc1OCC,.,.,.,82,.,.
CN1c2cccc3cccc(c23)N(C)C1(C)C,.,.,.,.,.,.
CCOC(=O)c1sc(-c2ccccc2)cc1NC(=O)Nc1ccc([N+](=O)[O-])cc1,/,/,/,/,.,/
Cc1ccc(C(=O)N2CC(=O)Nc3ccc(F)cc3C2c2ccccc2)cc1[N+](=O)[O-] (stereo not drawn),/,/,/,/,.,/
CC(C)N(CCc1ccncc1)C(=O)Nc1ccc(F)cc1,.,.,.,87,.,97
COc1cccc(NC(=O)Cn2cnc3sc(C)c(S(=O)(=O)N4CCCCC4)c3c2=O)c1,.,.,.,65.6,.,.
CN(C)S(=O)(=O)N1CCN(CC(=O)Nc2cc(Cl)ccc2Cl)CC1,.,.,.,.,.,72
Cc1cccc(OCCC(=O)Nc2ccc(F)c(Cl)c2)c1,/,/,/,/,.,/
Cc1nn(C2CCS(=O)(=O)C2)c(Cl)c1/C=C/C(=O)OCC(=O)c1cc(C)n(-c2ccc(F)cc2)c1C (stereo not drawn),/,/,/,/,.,/
CC(C)COC(=O)N1CC(O)CC1C(=O)O (stereo not drawn),.,.,.,.,.,.
O=C(NCC1CCCO1)C1CCN(S(=O)(=O)c2cccc3cccnc23)CC1 (stereo not drawn),.,.,.,.,.,.
Cc1ccc(NCCNc2ccc(C)cc2)cc1,.,.,.,.,.,100
COC(=O)c1ccccc1NC(=O)Nc1ccc2c(c1)OCO2,.,.,.,.,.,.
Cc1c(N2C(=O)CS/C2=N\N=C\c2ccc(Br)cc2)c(=O)n(-c2ccccc2)n1C,.,.,/,.,.,.
CC(=O)OC(C(=O)NC1CCCCC1)c1ccc(C)cc1 (stereo not drawn),.,.,.,.,.,.
O=C(c1ccco1)N1CCN(CC(O)Cn2c3ccccc3c3ccccc32)CC1 (stereo not drawn),.,.,.,88,.,83
Cc1ccccc1-c1nnc(SCc2ccccc2)o1,.,.,/,58.9,.,72.7
O=C(/C=C/c1ccccc1Cl)Nc1ccc(-c2nnc3n2CCCCC3)cc1,/,/,/,/,.,/
COc1cccc(C(c2sc3nc(C)nn3c2O)N2CCc3ccccc3C2)c1 (stereo not drawn),.,.,.,53,.,78
Cc1ccc(NC(=O)CSc2nnc(-c3cnccn3)n2Cc2ccco2)cc1,.,.,.,.,.,.
CC(C)CNC(=O)c1cc2nc3c(c(C(F)(F)F)n2n1)CCc1ccccc1-3,.,.,.,88,.,68
Cc1cccc(N2C(N)=C(C#N)C(C#N)(C#N)C2c2ccccc2)c1 (stereo not drawn),.,.,.,55,.,.
O=C(/C=C/c1ccccc1)N/C(=C/c1ccccc1)C(=O)N1CCCCC1,.,.,/,.,.,.
SMILES,CYP2C9 activ,CYP2C19 act,MRP reversal,CYP2C9 inh,MRP1 act,CYP2C19 inh
CCOC(=O)c1cc2n(c1/N=C/N(C)C)-c1ccccc1C2=O,.,.,.,62,.,.
C=CCn1c(SCC(=O)Nc2cccnc2Cl)nnc1-c1ccccc1F,/,/,/,/,.,/
Fc1ccc(CN(Cc2ccccc2)C(c2cccs2)c2nnnn2C2CCCCC2)cc1 (stereo not drawn),.,.,.,.,.,.
COc1ccc(NC(=O)C(NC(C)=O)C(=O)NCc2ccc(F)cc2)cc1 (stereo not drawn),.,.,/,.,.,53.8
CC(=O)Oc1c(C)cc(O)c2ccccc12,.,.,.,.,.,62
COc1cc(S(=O)(=O)NCC2CCCO2)c(OC)cc1Cl (stereo not drawn),.,.,.,.,.,66
CC(=O)N1N=C(c2cccc([N+](=O)[O-])c2)OC1c1ccccc1Cl (stereo not drawn),.,.,/,86,.,62
O=C(CCc1ccccc1)Nc1ccccc1F,.,.,.,.,.,76
COc1nn(C(C)C(=O)N2N=C(C(F)F)CC2(O)C(F)F)cc1[N+](=O)[O-] (stereo not drawn),/,/,.,/,.,/
O=C(NCCc1ccc(O)cc1)c1ccc(Cl)cc1,2.3,.,.,.,.,.
Cc1cc(C)n(S(=O)(=O)c2ccc(C)c(C)c2C)n1,3.7,.,.,.,.,.
COc1ccc(C(C)=O)cc1CSc1nncn1-c1ccccc1,/,/,/,/,.,/
